The results in this text go back to PubChem BioAssay AID492973 (The Scripps Research Institute Molecular Screening Center, 2010).

In general, inhibition refers to the share of the control response that was lost under treatment.

Values without a mark were called inactive. Calls of active or inactive are those of the source.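 How the source made its calls: active means inhibition above 50% of the enzyme in parasite cell lysate; inactive means the rest.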

The nature of this experiment: PfM17LAP inhibitors in parasite extract, late-stage follow-up, cell lysate, fluorescence, Plasmodium falciparum lysate, powder samples (AID 492973). As to conditions: P. falciparum cell lysate, H-Leu-NHMec fluorescence; at 5 µM; hits give high values.
Take `CCOc1ccc(NC(=O)Nc2cccs2)cc1`: the inhibition was 48%.
`COc1cc(NC(=O)CSc2nc3c(C)ccc(C)c3cc2C)c(C(=O)O)cc1OC`: the inhibition was 74% (active).
To `O=C(Nc1ccc(Cl)cc1)Nc1cccc(C(=O)O)c1` belongs 65% (active); to `Cc1ccc(-c2c(C)sc(NC(=O)[C@@H]3C4CCC(O4)[C@@H]3C(=O)O)c2C(=O)OC(C)C)cc1` (stereo not given in full), 23%.
On to `CCc1cc2ccccc2nc1SCC(=O)Nc1cc(OC)c(OC)cc1C(=O)O`, for which the inhibition was 68% (active).
In the case of `COc1cc(NC(=O)CSc2nc3cc(C)ccc3cc2C)c(C(=O)O)cc1OC` it was 64% (active); in that of `N#Cc1c(NC(=O)[C@@H]2C3C=CC(C3)[C@@H]2C(=O)O)sc2c1CCCCC2` (stereo not given in full), 30%; in that of `CCOc1cccc(-c2cc(=O)[nH][nH]2)c1`, 43%.
In the case of `O=C(Nc1cc(Cl)ccc1Cl)[C@H]1CC=CC[C@H]1C(=O)O`, the inhibition is 9%.
On to `COC(=O)c1c(-c2cc(C)ccc2C)csc1NC(=O)[C@@H]1CC=CC[C@@H]1C(=O)O`, for which the inhibition is 64% (active).
Consider `O=C(CSc1nc(O)cc(=O)n1-c1ccccc1)Nc1ccc2c3c(cccc13)CC2`, for which the inhibition is 22%.
To `S=c1nc(-c2ccccc2Br)[nH][nH]1` belongs 26%; to `CCn1c2ccccc2c2cc(NC(=O)CSc3nccc(=O)[nH]3)ccc21`, 49%.
With `CCc1ccc(NC(=O)[C@H]2CC=CC[C@H]2C(=O)O)cc1`, the inhibition is 22%.
In the case of `COC(=O)c1c(NC(=O)[C@H]2CC=CC[C@H]2C(=O)O)sc(C)c1C` it was 31%; in that of `CCOC(=O)c1c(-c2ccc(C)cc2)csc1NC(=O)[C@H]1CC=CC[C@H]1C(=O)O`, 48%.
Turning to `CCc1ccc(Nc2nnc(SC3CCOC3=O)s2)cc1` (stereo not given), the inhibition is 43%.
For `COc1ccc2nc(SCC(=O)Nc3cc(OC)c(OC)cc3C(=O)O)c(C)cc2c1`, the inhibition is 66% (active).
In the case of `Cc1ccc(-n2c(C)cc(C(=O)COC(=O)c3ccc[nH]c3=O)c2C)cc1C`, the inhibition was 54% (active).
To `COC(=O)c1c(-c2ccc(C)cc2)csc1NC(=O)[C@H]1CC=CC[C@H]1C(=O)O` belongs 58% (active); to `COc1ccc(-c2cc(=O)[nH][nH]2)cc1OC`, 8%; to `Cc1ccc(Nc2nnc(SCc3cc(=O)n4ccsc4n3)s2)c(C)c1`, 22%.
To `COc1ccc(NC(=O)CSC2=NC(=O)CC(C)=N2)cc1` belongs 27%; to `COc1cc(NC(=O)CSc2nc3ccccc3cc2C)c(C(=O)O)cc1OC`, 67% (active); to `COc1ccc(-c2cc(=O)[nH][nH]2)cc1`, 22%.
